# bovine MsrA act: activates bovine MsrA enzyme; purified bovine MsrA, absorbance read-out; activation, % at 10.6 µM; 360,000 compounds, 0.3% hits; AID 602163; in the data active = activation above about 7.5%
# PKA-R2B act: activators of human PKA-R2B complex | P22694+P31323 | PKA-R2B holoenzyme dissociation, Cy5-IP20 fluorescence polarization; R2B truncated from residue 108, S112A mutant; 0% DMSO only, 100% 113 µM cGMP | activation, % at 11.4 µM | 340,000 compounds, 0.079% hits | AID 504700;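 active = activation above a cutoff set at the mean over all compounds plus 3 SD, cut at about 18% in these data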;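 note: higher means more holoenzyme dissociation and a rise in polarization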
# Target sequence (P31323 whole entry, looked up, other chains not shown, the tested form may be a part): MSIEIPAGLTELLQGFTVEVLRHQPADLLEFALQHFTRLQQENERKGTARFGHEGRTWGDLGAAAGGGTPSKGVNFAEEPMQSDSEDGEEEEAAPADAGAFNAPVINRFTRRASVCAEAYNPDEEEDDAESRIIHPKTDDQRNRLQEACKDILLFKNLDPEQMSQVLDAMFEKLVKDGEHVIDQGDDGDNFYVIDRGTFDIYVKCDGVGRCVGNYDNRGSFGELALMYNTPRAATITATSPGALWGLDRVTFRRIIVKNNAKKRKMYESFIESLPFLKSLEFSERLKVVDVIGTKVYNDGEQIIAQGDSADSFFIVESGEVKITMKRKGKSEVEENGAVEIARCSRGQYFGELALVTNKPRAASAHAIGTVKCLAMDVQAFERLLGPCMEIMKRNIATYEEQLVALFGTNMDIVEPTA
# MsrA inh: bovine MsrA inhibition | purified bovine MsrA, absorbance read-out | inhibition, % at 15.5 µM | 360,000 compounds, 0.75% hits | AID 651718; in the data active = inhibition above about 4.5%
# Mot1-301 SUMO: blocks SUMOylation pathway, rescuing yeast Mot1-301 growth; S. cerevisiae Mot1-301 growth rescue, ATP luminescence, 38.5C; percent above DMSO median, 100 means doubled; growth rescue, % at 18.8 µM; 320,000 compounds, 1% hits; AID 2716;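 active = every valid replicate shows activation above 250% relative to neutral control wells; inactive = the rest, any valid replicate at or below 250%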
# PKA-R1A activ: activators of PKA-R1A complex. PKA-R1A dissociation, Cy5-IP20 fluorescence polarization; scaled: DMSO 0%, 113 µM cGMP 100%. 340,000 compounds, 0.083% hits. activation, % at 11.4 µM;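 active = percent activation above the mean of all tested compounds plus 3 SD, cut at about 19% in these data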;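 note: higher means more PKAc released from R1A so a rise in polarization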
# MsrA act confirm: bovine methionine sulfoxide reductase A activation confirmed; 1,000 compounds, 12% hits; shares compounds with bovine MsrA act; activation, % at 10.6 µM; purified bovine MsrA, absorbance read-out; in the data active = activation above about 4%;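 note: enzyme coupled to thioredoxin and thioredoxin reductase with NADPH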
# Numbers stand for hits; i = inactive; nt = no result given. Rows were chosen to be rich in hits. Some 2% of all compounds tested hit in one or more screens of this group.
SMILES,bovine MsrA act,PKA-R2B act,MsrA inh,Mot1-301 SUMO,PKA-R1A activ,MsrA act confirm
C/C(CC(=O)Nc1ccc(Cl)cc1Cl)=N\NC(=O)c1ccco1,8.4,i,i,i,i,i
Clc1ccc(CN2CCC(Cc3ccccc3)CC2)cc1,i,i,i,i,i,nt
CCc1nnc(N/N=C/c2ccc(-c3ccc([N+](=O)[O-])cc3)o2)n1N,8.4,i,i,i,i,i
CC(Sc1nnc(-c2ccco2)n1C)C(=O)NC1CCCC1 (stereo not given),16.7,i,i,i,i,i
COCc1[nH]nc2c1C(c1cccc(C(F)(F)F)c1)NC2=O (stereo not given),nt,nt,i,nt,nt,nt
Cc1ccc(S(=O)(=O)NCc2ccc3c(c2)OCO3)cc1,nt,nt,i,nt,nt,nt
Nc1ncnc2c1ncn2[C@@H]1O[C@H](C(=O)N[C@@H](CCc2ccccc2)C(=O)O)[C@@H](O)[C@H]1O,nt,nt,i,nt,nt,nt
O=C(Nc1cccc(C(=O)O)c1)/C(=C\c1ccc2c(c1)OCO2)NC(=O)c1ccc(Br)o1,i,i,i,i,i,nt
COCCNC(=O)/C(C#N)=C/c1cccc(/C=C(\C#N)C(=O)NCCOC)c1,i,i,i,i,i,nt
FC(F)(F)c1cc(Oc2ccccc2)nc(-c2ccccn2)n1,9.7,i,i,i,i,i
O=C(NCCCNc1ccc(C(F)(F)F)cc1[N+](=O)[O-])c1ccc(Cl)cc1,i,i,i,i,i,nt
Cc1nnc(N/N=C\c2ccc(-c3ccccc3[N+](=O)[O-])o2)n1N,17,i,i,i,i,i
Cc1ccc(S(=O)(=O)N2[C@@H](c3ccc(F)cc3)C(C(=O)O)=CC[C@H]2c2ccc3c(c2)OCO3)cc1,i,i,i,i,i,nt
CCOc1cccc(C(c2c(C)n(C)n(-c3ccccc3)c2=O)c2c(C)n(C)n(-c3ccccc3)c2=O)c1OC,13,i,i,i,i,i
CC1=C(C(=O)OC(C)C)C(c2cccc(F)c2)N2C(=O)C(C)SC2=N1 (stereo not given),9.8,i,i,nt,i,i
COc1ccc(Cl)cc1C(=O)CSc1nc(N)cc(N)n1,8.0,i,i,i,i,i
COc1ccc(OC)c(/C=N/N(CCC#N)C2=NS(=O)(=O)c3ccccc32)c1,7.9,i,i,i,i,5.3
Cc1cccc(NC(=O)c2cc(S(=O)(=O)N3CCCCC3)ccc2Cl)n1,12.4,i,i,nt,i,i
CC1CS(=O)(=O)CCN1N=Cc1ccc([N+](=O)[O-])o1 (stereo not given),10.3,i,i,i,i,i
O=c1ccsn1Cc1ccccc1,17.8,i,i,i,i,5.6
Cc1noc(C)c1COc1ccccc1C(=O)NCCc1ccc(S(N)(=O)=O)cc1,7.8,i,i,i,i,i
CC1=C(C#N)C(Nc2ccc(Cl)cn2)(C(F)(F)F)C(=O)N1 (stereo not given),10,i,i,i,i,i
COC(=O)/C=C1\S/C(=N/N=C/c2ccccc2)NC1=O,i,i,i,nt,i,nt
c1ccc2[nH]c(N3CCOCC3)nc2c1,i,i,i,i,i,nt
O=[N+]([O-])c1nccn1CC(O)CCN1CCOCC1 (stereo not given),nt,nt,i,nt,nt,nt
SMILES,bovine MsrA act,PKA-R2B act,MsrA inh,Mot1-301 SUMO,PKA-R1A activ,MsrA act confirm
Cc1ccccc1C(=O)NCCCCc1ccccc1,8.7,i,i,i,i,i
Cc1nn(C)c(C)c1NC(=O)COc1ccc(F)cc1Br,i,i,i,i,i,nt
CCc1cc2c(nc1CC)CCCN2S(=O)(=O)c1ccc(C#N)cc1,nt,nt,i,nt,nt,nt
O=[N+]([O-])c1cccc2c(N3CCCC3)ccnc12,20,i,i,nt,i,12
C/C=C/C=N\NC(=O)c1ccncc1,14.7,i,i,i,i,i
N#C/C(=C\c1ccc(Cl)cc1)c1n[nH]c(Cn2cncn2)n1,i,i,i,i,i,nt
CCN(CCCNC(=O)CCn1c(=S)[nH]c2cc3c(cc2c1=O)OCO3)c1cccc(C)c1,8.1,i,i,i,i,i
CCc1nc2c(OCCc3cccc(OC)c3)cccn2c1N(C)C(=O)c1cccs1,i,nt,i,nt,nt,nt
Nc1[nH]c(C(=O)c2ccccc2)c(-c2ccc(Cl)cc2)c1C(=O)c1c[nH]c2ccccc12,nt,nt,i,nt,nt,nt
COC1=CC(=O)c2nc(Cl)ccc2C1=O,12,nt,i,nt,nt,7.5
CC(C)C[C@H]1COc2c(Cl)cccc2S(=O)(=O)N1,nt,nt,i,nt,nt,nt
COc1cccc(-c2c(-c3ccccc3OC)ncn2Cc2cccc(-c3ccccc3)c2)c1,nt,nt,i,nt,nt,nt
Cc1cccc(N(CC(=O)NC2CCCC2)C(=O)CCCC(=O)Nc2ccccn2)c1,7.7,i,i,i,i,i
C[C@H]1CCCCO[C@@H](CN(C)CC2CC2)[C@@H](C)CN([C@@H](C)CO)C(=O)c2cc(NS(=O)(=O)c3ccccc3)ccc2O1,nt,nt,i,nt,nt,nt
Cc1ccc(S(=O)(=O)NCc2cccnc2)cc1,i,i,i,i,i,nt
Cc1ccccc1C(=O)NNc1ncnc2c1cnn2C,i,i,i,i,i,nt
CC1CCCC(NC(=O)COC(=O)c2ccc([N+](=O)[O-])s2)C1C (stereo not given),21,i,i,i,i,5.4
CC1CN(C(=O)c2cccc(S(=O)(=O)N3CCN(c4ccccc4)CC3)c2)CC(C)O1 (stereo not given),9.1,i,i,i,i,i
COc1ccc(C(O)(C2CCCCC2)C(CN2CCOCC2)c2ccccc2)cc1 (stereo not given),i,i,i,i,i,nt
Cn1nc(N)nc1N1CCN(c2ccc(F)cc2)CC1,8.0,i,i,i,i,i
Cc1nc2c(c(=O)c3ccccc3n2C)c(=O)n1C1CCCCCC1,i,i,i,i,i,nt
COc1cccc(C(=O)NCC2CCN(C(=O)C(=O)c3cc4ccccc4o3)CC2)c1,nt,nt,i,nt,nt,nt
C/C(=N\NC(=O)c1ccc(CSc2nncn2C)cc1)c1cccs1,i,i,i,i,i,nt
COc1cc2c(cc1OC)C(c1cc([N+](=O)[O-])ccc1O)NCC2 (stereo not given),9.0,i,i,i,i,i
COC(=O)C1=C(C)N(Cc2ccccc2C(F)(F)F)C(=NCc2cc(OC)c(OC)c(OC)c2)NC1c1ccccc1 (stereo not given),nt,nt,i,nt,nt,nt
SMILES,bovine MsrA act,PKA-R2B act,MsrA inh,Mot1-301 SUMO,PKA-R1A activ,MsrA act confirm
O=C(c1cccc([N+](=O)[O-])c1)c1cc2ccccc2o1,8.8,i,i,i,i,i
COc1ccc(NS(=O)(=O)c2cc(C)ccc2NC(=O)c2cc(C)oc2C)cc1,9.3,i,i,i,i,i
Cc1ccc(CN2CC34C=CC(O3)C(C(=O)NCc3ccco3)C4C2=O)cc1 (stereo not given),i,i,i,i,i,nt
CN(Cc1ccccn1)C(=O)C1CCC(=O)N(Cc2cccc(F)c2)C1 (stereo not given),i,i,i,i,i,nt
COc1ccc(Oc2cccc3c2S(=O)(=O)N(C2CC2)C[C@@H](COCc2ccccc2)O3)cc1,nt,nt,i,nt,nt,nt
Cc1ccc(NC(=O)CN(C)C(=O)c2cccc(S(=O)(=O)N3CCc4ccccc4C3)c2)cc1,10,i,i,nt,i,i

# Compound activity from PubChem.
